Results as given in PubChem BioAssay AID1578 (Sanford-Burnham Center for Chemical Genomics, 2009).
Values joined by “and” are separate entries in the source; they are usually repeats but may differ in a detail not shown here. Identical values can stand only once. Among all 290,000 compounds or so, about 3,000 (1%) were called active. For the sample, actives were picked, then their nearest neighbours and some compounds at random. A number with no mark means an inactive call. Cut-off read from the data, not from the text of the source: active = inhibition mostly above about 36% (no sharp cut-off); inactive = mostly below about 34%.

Experiment: NOD1 signaling inhibitors, primary screen, cell-based, luminescence, uHTS (AID 1578);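 note: HEK-293T reporter cells stimulated with the NOD1 agonist gamma-tri-DAP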
Settings: NOD1-driven NF-kB luciferase reporter cells, at 4 µM, hits give high values

| Structure (SMILES) | inhibition |
| --- | --- |
| Cc1nc([N+](=O)[O-])cn1CC(O)c1ccc(-c2ccccc2)cc1 (centres undefined) | -8.6% |
| N#CCc1c(C#N)c(N)nc(N2CCCC(O)C2)c1C#N (centres undefined) | -18.2% |
| COc1ccccc1-n1c(-c2ccccc2)c[n+]2c1CCc1ccccc1-2 | 52.9% (active) and 68.6% (active) |
| COc1ccc2[nH]c(=O)c(CN(CC3CCCO3)C(=S)Nc3cccc(C)c3)cc2c1 (centres undefined) | 46.6% (active) |
| CCOC(=O)c1c(CCl)nc2ccccc2c1C | -9.2% |
| COc1ccc(OC)c(-c2csc(NC(=O)Cc3ccc(OC)c(OC)c3)n2)c1 | 25.1% |
| O=C(NCc1ccco1)C12CN(Cc3ccccc3)CC1C(c1ccc([N+](=O)[O-])cc1)=NO2 (centres undefined) | 10.3% |
| Cc1cccc(NC(=O)C2COc3ccccc3O2)c1 (centres undefined) | -23% |
| CCN1CCN(Cc2ccc(NC(=O)c3cc(NC(=O)C(=O)c4c[nH]c5ccccc45)cc(OC)c3)cc2C(F)(F)F)CC1 | -3.5% |
| Cc1ccc(S(=O)(=O)NC(CN2CCOCC2)=NCCNS(=O)(=O)c2ccccc2)cc1 | 31.6% |
| CSc1ccc(C(=O)C2CCCN(S(=O)(=O)c3c(C)noc3C)C2)cc1 (centres undefined) | -19.9% |
| COc1cc(/C=C2/SC(=S)NC2=O)ccc1OS(=O)(=O)c1ccc(C)cc1 | 93.4% (active) |
| CC1(O)CC(c2ccc(Cl)cc2)=NN1C(=O)c1ccc(Cl)cc1 (centres undefined) | -27.7% |
| CC(C)NC(=S)N1CCN(Cc2ccc3c(c2)OCO3)CC1 | -10.8% |
| O=C(Nc1ccc(F)cc1)Nc1nnc(-c2ccncc2)s1 | -10.7% |
| Nc1ccc(Nc2ccccc2N)cc1 | 2.7% |
| O=C(NCc1ccco1)Nc1ccc(OC(F)(F)F)cc1 | -6.5% |
| Cc1cc(=O)oc(C)c1C(=O)OCC(=O)c1ccc(Br)cc1 | -27.3% |
| Cc1cc(Sc2nnc(N)s2)c2ccccc2n1 | 53.2% (active) |
| CCc1ccc(-c2cn3nc(C)c(C)nc3n2)cc1 | 76.1% (active) |
| Cc1cc(CNC(=O)c2ccc(C)c([N+](=O)[O-])c2)c2ccccc2n1 | 26.1% |
| CC(=O)c1cnc2nc(SCc3ccccc3)nn2c1C | -36% |

| Structure (SMILES) | inhibition |
| --- | --- |
| N#CC1=C(SCC(=O)NC2CC2)NC(=O)C(C#N)C12CCCCC2 (centres undefined) | 15.7% |
| COc1cc(/C=N/NC(=O)C2C3CCCCC32C)cc(Br)c1O (centres undefined) | 6.5% |
| Cc1ccc(/C=C2/CCc3c([nH]c4ccccc34)C2=O)cc1 | -61.5% |
| O=C(CCN1C(=O)C2CC=CCC2C1=O)NC1CCCCC1 (centres undefined) | 44.9% (active) |
| Cc1cccc(C(=O)Oc2ccccc2C(=O)N2CCOCC2)c1 | -8.5% |
| O=C(O)c1cccc(COc2ccccc2Cl)c1 | 97.2% |
| Cc1nn(C)cc1/C=C/C(=O)c1cccs1 | 112% (active) |
| Cc1ccc2cc(CCl)c(Cl)nc2c1 | 50.2% (active) |
| C=CCN=C1NN=C(c2cc(C)n(CC=C)c2C)CS1 | 85.5% (active) |
| CCOC(=O)c1c(C)[nH]c(C)c1-c1ccccc1OC | 13.9% |
| COc1ccc(-c2nnn(CC(=O)c3c[nH]c4ccccc34)n2)cc1OC | -7.9% |
| CCN(CC)S(=O)(=O)c1cccc(NC(=O)COC(=O)CCC(=O)c2ccc(F)cc2)c1 | -40.1% |
| Cc1nc(N2CCN(c3ccccn3)CC2)c2c(C)c(C(=O)Nc3c(F)cc(F)cc3Br)sc2n1 | -28.6% |
| COc1ccccc1-c1cc(-c2ccccc2)nc(=O)[nH]1 | -2.4% |
| O=C(NCCCN1CCN(c2ccccc2F)CC1)C1CC(=O)N(C2CCCC2)C1 (centres undefined) | 14.3% |
| Cc1ccc(S(=O)(=O)N2CCC(C(=O)NCCCN3CCCC3=O)CC2)cc1C | -29.3% |
| COc1ccc(CNc2nc(Cl)c(C#N)s2)cc1 | 3.8% |
| CCCC(=O)NC(=S)Nc1cccc(NC(=O)c2ccccc2Cl)c1 | -18.6% |
| Cc1nn(C(C)(C)C)c(OC(=O)c2cccs2)c1Sc1ccccc1 | 68.5% (active) |
| Cn1ncc(N=Cc2ccccc2)c1C(N)=O | -13.3% |
| Cc1ccc(S(=O)(=O)c2cc3c(=O)n4ccccc4nc3n(C)c2=N)cc1C | -7.1% |
| Cc1ccc(C2=C(O)c3ccccc3C(=O)C2=O)cc1 | -31.4% |

| Structure (SMILES) | inhibition |
| --- | --- |
| Cc1[nH]n(-c2ccccc2)c(=O)c1-c1ccc(Cl)cc1 | -30.5% |
| C/C(=N\N=C(N)N)c1cc(Cl)ccc1Cl | -23.9% |
| O=C(NNC(=S)Nc1ccc(Cl)cc1)c1ccccc1OC(F)F | -11.7% |
| Cc1nc2ccc(C(=O)NCc3ccc4c(c3)OCO4)cc2s1 | 11.9% |
| Cc1ccc(C)c(CS(=O)(=O)c2cn(CC(=O)N3CCCCC3)c3ccccc23)c1 | -19.4% |
| COCC(=O)N(Cc1cc2cc(OC)ccc2[nH]c1=O)c1ccc(C)cc1 | -12.1% |
| Clc1cccc(-c2nn3c(-c4ccncc4)nnc3s2)c1 | -14% |
| CC(C)(C)n1nnnc1C(c1ccc(F)cc1)N(Cc1ccc(F)cc1)Cc1ccco1 (centres undefined) | -2.1% |
| CCOC(=O)C1=C(C)N=C2c3ccccc3C(=O)C2C1c1ccc(Cl)cc1 (centres undefined) | 16.6% |
| CCN1CCN(CC(=O)N/N=C/c2cc(Br)cs2)CC1 | 104% (active) |
| COc1ccc(OC)c(NC(=O)c2nnn(Cc3ccccc3C)c2N)c1 | -33.8% |
| O=S(=O)(NC1CCCCC1)c1cccc(-c2nnc(-c3ccccc3)o2)c1 | 8.5% |
| CC1CCCCC1NC(=S)Nc1ccc(Cl)cc1Cl (centres undefined) | 42.2% (active) |
| OC1CCCN(CC(O)c2ccccc2)C1 (centres undefined) | -32.3% |
| Fc1ccc(OCc2nn[nH]n2)c(F)c1 | -9.1% |
| CC1=NNC(=O)C1C(c1ccc(Cl)cc1)C(C#N)C#N (centres undefined) | -7.3% |
| Cc1cccc2c(=O)c(C(=O)NCCc3ccccc3)c[nH]c12 | -28.3% |
| Cc1ccc(S(=O)(=O)NC(Cc2ccccc2)C(=O)NN)cc1 (centres undefined) | -27.9% |
| COc1ccc(NC(=O)CSc2nnc(CN3CCOCC3)n2C)cc1Cl | -15% |
| O=S(=O)(Nc1nc(-c2ccccc2)cs1)c1cc(Cl)ccc1Cl | 40.9% |
